# Reference: PubChem BioAssay (NCATS)
# Records with an inconclusive call do not appear. Calls of active or inactive are those of the source. Calls follow the shape of the dose curve; as a rule, active = well fitted inhibition curve with a large enough effect; inconclusive = small, poorly fitted or top-dose-only effect; inactive = flat fitted curve, though single readings scatter.
# Biological target: Calcium and integrin-binding protein 1 (Homo sapiens) (UniProt Q99828)
# Assay: Primary qHTS for Identification of Calcium Integrin Binding Protein 1 (CIB1) Competitor (AID 1508620);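 also: GST tagged CIB1 binding a fluorescein labelled alphaIIb integrin peptide tracer; top concentration of the series differs between compounds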
# Details: CIB1-GST / FITC-alphaIIb peptide fluorescence polarization; series mostly up to 114 µM; activity change, negative = inhibition: at the top concentration
# Summary of the method: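 CIB1-GST (1 uM final) and compound incubated 15 min at room temperature before adding FITC-alphaIIb peptide tracer (100 nM final). Competition for binding read by fluorescence polarization (ex 480, em 540) after another 15 min at room temperature.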
# % is scaled to controls: 0 for no effect and ±100 for the full control effect.
# Sequence of Calcium and integrin-binding protein 1 (Homo sapiens) (Q99828 whole entry, looked up): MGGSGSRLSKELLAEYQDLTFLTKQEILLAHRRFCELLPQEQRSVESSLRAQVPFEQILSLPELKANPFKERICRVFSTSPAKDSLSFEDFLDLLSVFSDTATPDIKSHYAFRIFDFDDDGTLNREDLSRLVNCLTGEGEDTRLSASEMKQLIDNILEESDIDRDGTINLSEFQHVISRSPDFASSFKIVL
row,Compound,"activity change, negative = inhibition"
1,O=C(O)CN1C(=O)/C(=C/c2ccc(-c3cccc(Cl)c3)o2)SC1=S,58.9% (inactive)
2,Cc1nc(CNc2ncnc3ccc(-c4sc(C)nc4C)cc23)cs1,0.747% (inactive)
3,COc1ccc(-c2ccc3nnc(-c4ccccc4OC)n3n2)cc1OC,-9.15% (inactive)
4,O=C1CCc2cc(S(=O)(=O)Nc3cccc(-c4ccccc4)c3)ccc2N1,2.35% (inactive)
5,Fc1cccc(CNc2ncnc3ccc(-c4ccc5c(c4)OCO5)cc23)c1,4.84% (inactive)
6,Cc1ccc(NS(=O)(=O)c2ccc3c(c2)oc(=O)n3C)cc1C,1.77% (inactive)
7,COc1ccc(NC(=O)CN(C)C(=O)c2cc3c(s2)CCC3)cc1,0.74% (inactive)
8,Cc1ccc(OCCn2c(CCNC(=O)CCN3CCCCC3)nc3ccccc32)cc1,3.12% (inactive)
9,Cc1cncc(NC(=S)N2CCN(c3cccc(C(F)(F)F)c3)CC2)c1,4.35% (inactive)
10,CC(=O)Nc1sc2c(c1-c1cccc3c1sc1ccccc13)CCNC2,9.6% (inactive)
11,CCOc1cc(CCNC(=O)c2cc3sccc3n2Cc2ccccc2)cc(F)c1OCC,4.75% (inactive)
12,CC(C)(C)OC(=O)Nc1ncnc2c1C(c1ccccc1)c1c(ccc3ccccc13)O2 (stereo not given),4.97% (inactive)
13,Cc1cc(C)nc(NC(=S)N2CCN(c3ccc4occc4c3)CC2)c1,-10.3% (inactive)
14,COC(=O)c1ccc2c(c1)S(=O)(=O)NC2=O,2.15% (inactive)
15,Cc1cc(C)n2ncc(C(=O)Nc3ccccc3C)c2n1,0.279% (inactive)
16,Cc1c(P(=S)(c2ccccc2)c2ccccc2)c2ccccc2n1C/C=C/c1ccccc1,2.69% (inactive)
17,Cc1cc(C)nc(NC(=S)N2CCN(c3ccc(Cl)cc3S(C)(=O)=O)CC2)c1,-2.12% (inactive)
18,Cc1cc2c(s1)c1c(n2C)C(=O)N(Cc2ccccc2F)C1,-7.44% (inactive)
19,COc1ccc(CN(Cc2ccccc2)C(=O)c2ccc(OC)cc2O)cc1,-2.52% (inactive)
20,COc1cc(F)c(S(=O)(=O)N2CCCN(S(=O)(=O)c3ccc(NC(C)=O)cc3)CC2)c(F)c1,2.13% (inactive)

row,Compound,"activity change, negative = inhibition"
1,Cc1noc(-c2sc3c(c2-c2nc4ccccc4s2)CCNC3)n1,-0.415% (inactive)
2,Cc1cc(NCc2ccc(-c3cccnc3)cc2)nc(-c2ccccc2C(C)C)n1,4.93% (inactive)
3,O=C(NCCc1nc2ccccc2n1CCCc1ccccc1)C1CCCCC1,3.45% (inactive)
4,Nc1ccc(Nc2cc(O)c3ncccc3c2)cc1,-18.4% (inactive)
5,O=[S+]([O-])(Nc1ccc(C2CCNCC2)cc1)c1ccc(NCc2ccc(Cl)cc2O)cc1,-21.2% (inactive)
6,N#Cc1nc(NCC(F)F)nc(Nc2cc(F)cc(F)c2)n1,-1.65% (inactive)
7,O=C(NCCc1nc2ccccc2n1CCOc1cc(F)ccc1F)C1CCCCC1,5.81% (inactive)
8,Cc1ccc(N[S+](=O)([O-])c2cc3c(cc2Cl)CCC(=O)N3)cc1Br,-5.02% (inactive)
9,CN1CCc2sc(NC(=O)Cc3ccccc3)c(C(=O)Nc3ccc(Cl)cc3)c2C1,2.33% (inactive)
10,Cn1nnnc1Sc1ncnc2scc(-c3cccc(N)c3)c12,1.05% (inactive)
11,O=C1CCCC2=C1C(c1[nH]ncc1Cl)N=C(Nc1nc3ccc(Cl)cc3o1)N2 (stereo not given),-5.23% (inactive)
12,O=C(CNC(=O)c1ccc(C(F)(F)F)cc1)OC(C(=O)Nc1cc(C(F)(F)F)ccc1Cl)c1ccccc1 (stereo not given),0.988% (inactive)
13,N#Cc1ccc(-c2ccc(-c3nc4ccccc4c(=O)[nH]3)o2)cc1,1.75% (inactive)
14,Cc1ccc(OCCn2c(CCNC(=O)C3CCC3)nc3ccccc32)cc1,-4.31% (inactive)
15,COc1ccc(C2Cc3ccccc3C(=O)N2Cc2ccccc2)cc1COc1ccc(NC(C)=O)cc1 (stereo not given),5.01% (inactive)
16,Cc1ccc(-c2ccnc(N3CCC(C(N)=O)CC3)n2)cc1,-1.39% (inactive)
17,O=C(Nc1ncc([S+](=O)([O-])N2CCOCC2)s1)c1cccc(Br)c1,-7.16% (inactive)
18,O=C(NCc1ccc(F)cc1)n1cc(P(=S)(c2ccccc2)c2ccccc2)c2ccccc21,2.15% (inactive)
19,C(=C\c1cccs1)/c1cccnc1,3.07% (inactive)
20,Nc1nnc(-c2cccc3ccccc23)o1,2.82% (inactive)
